Test results: PubChem BioAssay
Active and inactive are the calls of the source.

Tests used:
[1] = test system: PRMT1 (protein arginine N-methyltransferase 1); assay: PRMT1 binders on small-molecule microarrays, primary screen, biochemical, small-molecule microarray, 635 nm fluorescence (AID 1088); conditions: small-molecule microarray binding, higher = more signal;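 also: binding of Prmt1 protein to compounds spotted on small-molecule microarray slides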
[2] = yeast growth modulation, basal conditions, primary screen, YJM789 clinical isolate, OD600, 24 h (AID 1089);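 also: growth of clinical yeast isolate S. cerevisiae YJM 789 seeded 1000 cells per well; test concentration not given here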; conditions: S. cerevisiae YJM789 growth, higher = more signal, called active from +8 up or from −8 down
[3] = fission yeast growth modulation, primary screen, strain 972, OD600, 24 h, no modulator (AID 1090);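 also: basal condition with compound alone and no growth modifier present; test concentration not given here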; conditions: S. pombe 972 growth, higher = more signal, called active from +8 up or from −8 down
[4] = S. cerevisiae growth modulation with rapamycin, primary screen, strain BY4716, OD600, 96 h (AID 1091); conditions: higher = more signal, called active from +8 up or from −8 down; also: test concentration not given here
[5] = target: Torsin-1A-interacting protein 2 (Homo sapiens) (UniProt Q8NFQ8); assay: LULL1 binders on small-molecule microarray, primary screen, cell lysate, human LULL1 lysate, 635/667 nm fluorescence (AID 1092); conditions: hLULL1 lysate binding, 635 nm fluorescence, higher = more signal;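 also: probe is lysate of COS7 cells overexpressing human LULL1; score merges per-feature 667 nm fluorescence with signal-to-noise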
Torsin-1A-interacting protein 2 (Homo sapiens), sequence (Q8NFQ8 whole entry, looked up): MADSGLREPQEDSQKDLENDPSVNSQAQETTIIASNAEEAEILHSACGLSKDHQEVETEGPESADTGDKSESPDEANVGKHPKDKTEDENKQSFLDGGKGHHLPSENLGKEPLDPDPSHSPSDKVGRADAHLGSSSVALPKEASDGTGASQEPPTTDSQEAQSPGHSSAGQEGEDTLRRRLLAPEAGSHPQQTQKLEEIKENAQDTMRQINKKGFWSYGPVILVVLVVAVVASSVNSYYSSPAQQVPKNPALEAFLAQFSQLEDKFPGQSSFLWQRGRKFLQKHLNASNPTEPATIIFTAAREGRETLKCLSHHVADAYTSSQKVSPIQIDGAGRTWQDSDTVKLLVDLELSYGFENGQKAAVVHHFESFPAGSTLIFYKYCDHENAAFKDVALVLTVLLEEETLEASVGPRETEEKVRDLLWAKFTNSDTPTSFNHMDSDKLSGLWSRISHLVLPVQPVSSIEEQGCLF

[6] = E. coli growth modulation, two-sided OD650, primary screen, E. coli filamentation project, strain DRC41, 24 h (AID 1093); conditions: OD650, 24 h, higher = more signal, called active from +8 up or from −8 down;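 also: MC1000 strain lacking acrAB efflux and sulA so SOS filamentation is blocked; test concentration not given here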
[7] = small-molecule microarray binders of probe aLefty2, primary screen, biochemical, biotinylated probe, 635/667 nm fluorescence (AID 1094); conditions: higher = more signal;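 also: score merges spot fluorescence near 667 nm with spot signal-to-noise ratio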
[8] = test system: Noggin (protein binding on small-molecule microarray); assay: Noggin binders on small-molecule microarray, primary screen, biochemical, 635/667 nm fluorescence (AID 1095); conditions: 635 nm fluorescence, higher = more signal;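 also: score merges 667 nm feature fluorescence with signal to noise over triplicate slides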
[9] = target: Neurogenic locus notch homolog protein 3 (Homo sapiens) (UniProt Q9UM47); assay: NOTCH3 binders on small-molecule microarray, primary screen, biochemical, 635/667 nm fluorescence (AID 1096); conditions: NOTCH3 binding, 635 nm fluorescence, higher = more signal
Neurogenic locus notch homolog protein 3 (Homo sapiens), sequence (Q9UM47 whole entry, looked up): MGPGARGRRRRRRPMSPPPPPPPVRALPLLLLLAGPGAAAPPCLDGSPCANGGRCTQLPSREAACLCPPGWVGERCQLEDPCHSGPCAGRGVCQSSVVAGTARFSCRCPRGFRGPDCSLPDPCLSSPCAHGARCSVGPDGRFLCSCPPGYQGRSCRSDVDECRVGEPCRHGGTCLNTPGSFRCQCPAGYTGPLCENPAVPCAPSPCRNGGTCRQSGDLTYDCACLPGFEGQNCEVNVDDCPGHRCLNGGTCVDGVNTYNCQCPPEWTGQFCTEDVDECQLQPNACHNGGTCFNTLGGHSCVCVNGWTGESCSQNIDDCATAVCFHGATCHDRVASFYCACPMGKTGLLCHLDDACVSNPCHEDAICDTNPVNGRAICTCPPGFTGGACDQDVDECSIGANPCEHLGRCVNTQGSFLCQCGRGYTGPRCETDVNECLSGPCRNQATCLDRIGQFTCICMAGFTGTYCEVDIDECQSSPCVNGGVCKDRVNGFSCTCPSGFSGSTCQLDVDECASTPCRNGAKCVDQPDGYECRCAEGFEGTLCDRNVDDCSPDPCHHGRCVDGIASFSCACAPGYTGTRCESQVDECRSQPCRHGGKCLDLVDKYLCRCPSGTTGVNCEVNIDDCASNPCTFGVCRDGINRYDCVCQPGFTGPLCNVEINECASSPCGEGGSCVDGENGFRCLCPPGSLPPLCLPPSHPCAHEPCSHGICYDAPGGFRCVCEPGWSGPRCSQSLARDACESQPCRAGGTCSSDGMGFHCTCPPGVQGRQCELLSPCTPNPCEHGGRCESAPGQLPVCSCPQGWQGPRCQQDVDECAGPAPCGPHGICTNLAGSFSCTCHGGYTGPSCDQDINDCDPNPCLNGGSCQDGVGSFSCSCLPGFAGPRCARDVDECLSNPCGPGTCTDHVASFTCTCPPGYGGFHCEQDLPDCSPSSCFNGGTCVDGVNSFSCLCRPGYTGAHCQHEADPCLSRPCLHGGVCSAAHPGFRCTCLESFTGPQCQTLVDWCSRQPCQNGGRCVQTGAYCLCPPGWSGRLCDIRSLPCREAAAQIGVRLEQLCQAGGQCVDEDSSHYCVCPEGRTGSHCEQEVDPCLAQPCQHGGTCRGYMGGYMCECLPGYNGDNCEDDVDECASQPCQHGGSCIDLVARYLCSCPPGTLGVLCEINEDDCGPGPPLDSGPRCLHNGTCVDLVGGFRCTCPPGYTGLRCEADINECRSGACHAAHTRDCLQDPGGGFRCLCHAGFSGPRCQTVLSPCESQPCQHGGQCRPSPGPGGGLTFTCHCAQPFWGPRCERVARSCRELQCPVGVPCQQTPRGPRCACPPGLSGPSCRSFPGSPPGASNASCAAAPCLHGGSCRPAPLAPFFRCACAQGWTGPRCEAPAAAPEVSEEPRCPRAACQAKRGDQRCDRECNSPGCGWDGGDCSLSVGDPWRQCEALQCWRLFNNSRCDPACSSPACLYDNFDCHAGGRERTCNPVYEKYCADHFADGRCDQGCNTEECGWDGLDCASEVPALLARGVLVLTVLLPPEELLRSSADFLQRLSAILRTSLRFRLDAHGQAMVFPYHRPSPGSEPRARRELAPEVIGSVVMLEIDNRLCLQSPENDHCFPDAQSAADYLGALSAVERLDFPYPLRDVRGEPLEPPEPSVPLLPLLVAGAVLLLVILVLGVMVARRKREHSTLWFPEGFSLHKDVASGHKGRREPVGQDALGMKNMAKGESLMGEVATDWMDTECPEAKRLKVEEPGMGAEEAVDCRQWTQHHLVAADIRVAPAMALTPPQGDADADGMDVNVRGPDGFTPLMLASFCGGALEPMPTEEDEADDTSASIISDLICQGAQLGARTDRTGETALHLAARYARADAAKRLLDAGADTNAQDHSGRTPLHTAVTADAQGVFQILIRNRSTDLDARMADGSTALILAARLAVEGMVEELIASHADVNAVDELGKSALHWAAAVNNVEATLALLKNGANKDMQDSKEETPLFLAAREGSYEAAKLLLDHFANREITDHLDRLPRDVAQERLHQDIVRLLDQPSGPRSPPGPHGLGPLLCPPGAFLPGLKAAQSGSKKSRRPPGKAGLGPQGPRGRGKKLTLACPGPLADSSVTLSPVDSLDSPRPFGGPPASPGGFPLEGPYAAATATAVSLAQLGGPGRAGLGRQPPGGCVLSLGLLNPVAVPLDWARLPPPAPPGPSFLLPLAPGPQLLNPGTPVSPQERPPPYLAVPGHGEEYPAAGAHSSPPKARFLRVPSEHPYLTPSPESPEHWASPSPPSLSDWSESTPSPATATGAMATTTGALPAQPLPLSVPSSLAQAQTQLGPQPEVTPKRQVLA

[10] = small-molecule microarray binders of probe aEGFR, primary screen, biochemical, biotinylated probe, 635/667 nm fluorescence (AID 1097); conditions: higher = more signal;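 also: probe is a biotinylated anti-EGFR antibody binding compounds printed on slides; score combines fluorescence near 667 nm and signal to noise of each spot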
[11] = test system: Plasmodium falciparum Sir2 (PF13_0152, Sir2A); assay: pfSir2 binders on small-molecule microarrays, primary screen, biochemical, small-molecule microarray, 635 nm fluorescence (AID 1098); conditions: small-molecule microarray binding, fluorescence 635 nm; higher = more signal;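 also: score merges spot fluorescence intensity with its signal-to-noise ratio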
[12] = small-molecule microarray binders of probe aDKK1, primary screen, biochemical, biotinylated probe, 635/667 nm fluorescence (AID 1099); conditions: higher = more signal;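 also: score merges 667nm spot fluorescence with signal to noise across triplicate slides; reference of the scale not given here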
[13] = small-molecule microarray binders of probe aCHRDL2, primary screen, biochemical, biotinylated probe, 635/667 nm fluorescence (AID 1100); conditions: higher = more signal
[14] = splicing luciferase reporter signal modulators, primary screen, spliceosome inhibition project, cell-based, HEK293, splice +/- reporter (AID 1101); conditions: luminescence, 24 h, higher = more signal, called active from +8 up or from −8 down;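 also: HEK293 cells carrying a splicing-competent luciferase reporter gene; test concentration not given here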
[15] = target: Fibroblast growth factor 10 (Homo sapiens) (UniProt O15520); assay: FGF10 binders on small-molecule microarrays, primary screen, biochemical, small-molecule microarray, 635 nm fluorescence (AID 1102); conditions: FGF10 binding, fluorescence 635 nm, higher = more signal
Fibroblast growth factor 10 (Homo sapiens), sequence (O15520 whole entry, looked up): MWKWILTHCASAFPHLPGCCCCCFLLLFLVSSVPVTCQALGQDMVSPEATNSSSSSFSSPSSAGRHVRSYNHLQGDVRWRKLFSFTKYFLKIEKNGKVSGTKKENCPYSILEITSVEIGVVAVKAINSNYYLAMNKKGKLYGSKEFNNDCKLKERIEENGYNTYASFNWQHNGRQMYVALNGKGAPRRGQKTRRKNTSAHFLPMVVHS

[16] = test system: glycogen synthase kinase-3 (GSK3A per assay name; protocol says GSK3B); assay: GSK3 binders on small-molecule microarrays, primary screen, biochemical, small-molecule microarray, 635 nm fluorescence, GSK3A (AID 1103); conditions: small-molecule microarray binding, fluorescence 635 nm; higher = more signal; also: the record names both GSK3A and GSK3B
[17] = target: Epidermal growth factor receptor (Homo sapiens) (UniProt P00533); assay: EGFR binders on small-molecule microarrays, primary screen, biochemical, small-molecule microarray, 635 nm fluorescence (AID 1104); conditions: EGFR binding, higher = more signal;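 also: score merges 667 nm emission intensity with spot signal to noise over triplicate slides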
Epidermal growth factor receptor (Homo sapiens), sequence (P00533 whole entry, looked up): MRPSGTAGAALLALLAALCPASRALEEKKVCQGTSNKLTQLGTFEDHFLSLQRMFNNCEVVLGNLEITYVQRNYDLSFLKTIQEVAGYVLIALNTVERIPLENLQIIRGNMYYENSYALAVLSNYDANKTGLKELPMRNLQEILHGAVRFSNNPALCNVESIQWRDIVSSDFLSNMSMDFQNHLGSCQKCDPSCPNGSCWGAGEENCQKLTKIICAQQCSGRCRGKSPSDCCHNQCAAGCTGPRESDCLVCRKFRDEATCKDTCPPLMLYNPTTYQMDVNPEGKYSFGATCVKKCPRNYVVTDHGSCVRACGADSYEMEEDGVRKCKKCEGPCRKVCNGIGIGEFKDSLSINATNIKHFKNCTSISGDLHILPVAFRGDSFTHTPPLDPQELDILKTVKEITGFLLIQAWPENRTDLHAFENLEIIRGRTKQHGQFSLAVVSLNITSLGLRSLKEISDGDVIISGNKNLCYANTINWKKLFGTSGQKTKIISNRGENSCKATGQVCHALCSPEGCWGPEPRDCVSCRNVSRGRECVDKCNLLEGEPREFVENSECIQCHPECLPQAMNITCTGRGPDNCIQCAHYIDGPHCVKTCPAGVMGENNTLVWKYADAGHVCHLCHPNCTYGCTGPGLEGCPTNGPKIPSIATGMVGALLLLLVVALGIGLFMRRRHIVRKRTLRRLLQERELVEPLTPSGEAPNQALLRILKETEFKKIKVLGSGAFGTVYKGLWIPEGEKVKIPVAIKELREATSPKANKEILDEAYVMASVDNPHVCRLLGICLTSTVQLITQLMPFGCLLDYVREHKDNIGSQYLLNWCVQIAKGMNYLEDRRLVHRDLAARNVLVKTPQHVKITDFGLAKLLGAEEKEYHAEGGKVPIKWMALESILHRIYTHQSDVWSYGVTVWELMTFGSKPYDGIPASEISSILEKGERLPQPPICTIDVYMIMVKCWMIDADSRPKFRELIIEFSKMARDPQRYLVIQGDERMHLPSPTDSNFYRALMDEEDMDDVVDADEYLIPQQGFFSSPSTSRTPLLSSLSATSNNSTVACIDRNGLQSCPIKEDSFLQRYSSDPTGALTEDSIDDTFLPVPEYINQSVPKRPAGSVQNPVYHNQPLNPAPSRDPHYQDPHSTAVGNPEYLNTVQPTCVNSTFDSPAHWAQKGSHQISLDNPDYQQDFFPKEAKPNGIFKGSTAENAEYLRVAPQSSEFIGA

[18] = target: Follistatin-related protein 3 (Homo sapiens) (UniProt O95633); assay: FSTL3 binders on small-molecule microarrays, primary screen, biochemical, small-molecule microarray, 635 nm fluorescence (AID 1105); conditions: FSTL3 binding, higher = more signal;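 also: score merges emission near 667 nm and signal to noise per printed spot across three slides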
Follistatin-related protein 3 (Homo sapiens), sequence (O95633 whole entry, looked up): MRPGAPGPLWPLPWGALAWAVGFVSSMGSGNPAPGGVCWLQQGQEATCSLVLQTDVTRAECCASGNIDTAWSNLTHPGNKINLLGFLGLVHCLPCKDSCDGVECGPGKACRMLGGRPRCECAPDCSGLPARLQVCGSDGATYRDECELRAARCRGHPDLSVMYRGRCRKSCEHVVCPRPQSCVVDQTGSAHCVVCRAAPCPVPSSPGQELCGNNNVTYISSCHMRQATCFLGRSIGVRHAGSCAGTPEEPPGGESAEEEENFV

[19] = target: Dickkopf-related protein 1 (Homo sapiens) (UniProt O94907); assay: DKK1 binders on small-molecule microarrays, primary screen, biochemical, small-molecule microarray, 635 nm fluorescence scan (AID 1106); conditions: DKK1 binding, higher = more signal;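 also: score merges emission near 667 nm with signal to noise over three replicate slides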
Dickkopf-related protein 1 (Homo sapiens), sequence (O94907 whole entry, looked up): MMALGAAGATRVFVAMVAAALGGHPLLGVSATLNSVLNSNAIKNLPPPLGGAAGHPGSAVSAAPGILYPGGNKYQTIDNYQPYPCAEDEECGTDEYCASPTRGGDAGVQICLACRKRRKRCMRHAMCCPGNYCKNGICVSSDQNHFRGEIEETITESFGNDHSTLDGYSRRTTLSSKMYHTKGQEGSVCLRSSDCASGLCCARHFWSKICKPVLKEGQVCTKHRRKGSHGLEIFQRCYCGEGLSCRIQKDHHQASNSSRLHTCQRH

[20] = test system: Inhibin beta A chain (activin A); assay: INHBA (activin A) binders on microarrays, primary screen, biochemical, small-molecule microarray, 635 nm fluorescence scan (AID 1107); conditions: small-molecule microarray binding, higher = more signal;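 also: mouse activin A protein probed at 4.33 µg/mL on printed slides; score merges bound-protein fluorescence near 667 nm with spot signal-to-noise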

Row | SMILES | composite z-score [1] | z-score [2] | z-score [3] | z-score [4] | composite z-score [5] | z-score [6] | composite z-score [7] | composite z-score [8] | composite z-score [9] | composite z-score [10] | composite z-score [11] | composite z-score [12] | composite z-score [13] | z-score [14] | composite z-score [15] | composite z-score [16] | composite z-score [17] | composite z-score [18] | composite z-score [19] | composite z-score [20]
1 | C=C(COC)C(=O)CC[C@@H](OC(=O)c1ccccc1-c1ccccc1C(=O)O)c1ccc(CO)o1 | 1.38 | -24.5 (active) | -20.5 (active) | -4.45 (inactive) | 2.4 | -0.177 (inactive) | -0.215 | 1.63 | 0.314 | -0.0512 | 1.51 | -0.4 | -0.69 | -1.24 (inactive) | 1.57 | 0.464 | 0.109 | 0.399 | 1.14 | 0.466
2 | C=CCOC(=O)[C@H]1[C@@H]2C(=O)O[C@@H](c3ccccc3)[C@@H](c3ccccc3)N2[C@@H](c2ccc(OCCOC(=O)[C@@H]3C[C@@H]4C(=O)NCC(=O)N4[C@@H]3c3ccc(O)cc3)cc2)[C@]12C(=O)Nc1ccc(I)cc12 | 1.55 | 0.591 (inactive) | 0.0218 (inactive) | 2.48 (inactive) | 2.57 | -0.375 (inactive) | -0.205 | 1.64 | 1.11 | -0.0788 | 1.49 | -0.106 | 0.0065 | -0.0179 (inactive) | 1.2 | 1.3 | 1.14 | 1.34 | 0.873 | 0.141
3 | C=C(COC)C(=O)CC[C@H](OC(=O)c1cccnc1)c1ccccc1OCCO | 1.56 | -2.31 (inactive) | -1.57 (inactive) | -0.278 (inactive) | 1.47 | 0.473 (inactive) | 0.157 | 1.15 | 1.15 | -0.0406 | 1.25 | 0.224 | 0.561 | 0.193 (inactive) | 1.12 | 0.844 | 0.471 | 1.27 | 0.559 | 1.22
4 | COC(=O)[C@@]1(Cc2ccc(OC)cc2)[C@H]2c3cc(C(=O)N4CCCC4)n(C[C@H](O)CO)c3C[C@H]2CN1C(=O)c1ccccc1 | -0.448 | 0.659 (inactive) | 1.13 (inactive) | 0.454 (inactive) | 2.4 | -0.0765 (inactive) | 0.0069 | -0.533 | 0.355 | -0.175 | 1.06 | 0.642 | 0.913 | 1.19 (inactive) | 0.974 | -0.681 | -0.352 | -0.519 | -0.385 | 0.903
5 | O=C(NCC(O)CO)[C@]1(CCS(=O)(=O)c2ccccc2)N=C(c2ccc(OCCCO)cc2)O[C@@H]1c1ccccc1 (stereo not given in full) | -0.214 | -0.59 (inactive) | -0.149 (inactive) | -0.92 (inactive) | 3.67 | 0.169 (inactive) | -0.0949 | -0.203 | -0.256 | -0.0913 | 1.11 | 1.28 | 1.34 | 0.833 (inactive) | 0.305 | 0.516 | -0.498 | -0.365 | -0.868 | 0.529
